Compound activity from PubChem BioAssay.
The list is not random: actives were taken first. Their share in the collection is about 1.3%.
NR5A2 inv ag – inverse agonists of human LRH-1 (NR5A2) | inhibition, % at 3.6 µM | AID 602396 | 360,000 compounds, 0.13% hits | HEK293T StAR-luciferase reporter, LRH-1 transfected, 24 h;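 active = inhibition above the mean inhibition of all tested compounds plus 3 SD, cut at about 73% in these data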
NR2F2 inh – NR2F2 (human) inhibition, primary screen; P24468; HEK293T NGFI-A luciferase reporter, luminescence; inhibition, % at 8.6 µM; 370,000 compounds, 0.7% hits; AID 686940;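 active = inhibition above a per-plate cutoff, mean inhibition of test wells between control levels plus 3 SD, cut at about 38% in these data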;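 also: cells cotransfected with COUP-TFII expression vector driving the NGFI-A reporter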
NCOA1 inh – inhibits human SRC1 coactivator. AID 588354. inhibition, % at 3.6 µM. HEK293 GAL4-SRC1 luciferase reporter, luminescence. 360,000 compounds, 0.12% hits;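 active = inhibition above the campaign mean plus 3 SD, with each screening campaign given its own cutoff, cut at about 60% in these data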
Target sequence (Q15788 whole entry, looked up, the tested form may be a part): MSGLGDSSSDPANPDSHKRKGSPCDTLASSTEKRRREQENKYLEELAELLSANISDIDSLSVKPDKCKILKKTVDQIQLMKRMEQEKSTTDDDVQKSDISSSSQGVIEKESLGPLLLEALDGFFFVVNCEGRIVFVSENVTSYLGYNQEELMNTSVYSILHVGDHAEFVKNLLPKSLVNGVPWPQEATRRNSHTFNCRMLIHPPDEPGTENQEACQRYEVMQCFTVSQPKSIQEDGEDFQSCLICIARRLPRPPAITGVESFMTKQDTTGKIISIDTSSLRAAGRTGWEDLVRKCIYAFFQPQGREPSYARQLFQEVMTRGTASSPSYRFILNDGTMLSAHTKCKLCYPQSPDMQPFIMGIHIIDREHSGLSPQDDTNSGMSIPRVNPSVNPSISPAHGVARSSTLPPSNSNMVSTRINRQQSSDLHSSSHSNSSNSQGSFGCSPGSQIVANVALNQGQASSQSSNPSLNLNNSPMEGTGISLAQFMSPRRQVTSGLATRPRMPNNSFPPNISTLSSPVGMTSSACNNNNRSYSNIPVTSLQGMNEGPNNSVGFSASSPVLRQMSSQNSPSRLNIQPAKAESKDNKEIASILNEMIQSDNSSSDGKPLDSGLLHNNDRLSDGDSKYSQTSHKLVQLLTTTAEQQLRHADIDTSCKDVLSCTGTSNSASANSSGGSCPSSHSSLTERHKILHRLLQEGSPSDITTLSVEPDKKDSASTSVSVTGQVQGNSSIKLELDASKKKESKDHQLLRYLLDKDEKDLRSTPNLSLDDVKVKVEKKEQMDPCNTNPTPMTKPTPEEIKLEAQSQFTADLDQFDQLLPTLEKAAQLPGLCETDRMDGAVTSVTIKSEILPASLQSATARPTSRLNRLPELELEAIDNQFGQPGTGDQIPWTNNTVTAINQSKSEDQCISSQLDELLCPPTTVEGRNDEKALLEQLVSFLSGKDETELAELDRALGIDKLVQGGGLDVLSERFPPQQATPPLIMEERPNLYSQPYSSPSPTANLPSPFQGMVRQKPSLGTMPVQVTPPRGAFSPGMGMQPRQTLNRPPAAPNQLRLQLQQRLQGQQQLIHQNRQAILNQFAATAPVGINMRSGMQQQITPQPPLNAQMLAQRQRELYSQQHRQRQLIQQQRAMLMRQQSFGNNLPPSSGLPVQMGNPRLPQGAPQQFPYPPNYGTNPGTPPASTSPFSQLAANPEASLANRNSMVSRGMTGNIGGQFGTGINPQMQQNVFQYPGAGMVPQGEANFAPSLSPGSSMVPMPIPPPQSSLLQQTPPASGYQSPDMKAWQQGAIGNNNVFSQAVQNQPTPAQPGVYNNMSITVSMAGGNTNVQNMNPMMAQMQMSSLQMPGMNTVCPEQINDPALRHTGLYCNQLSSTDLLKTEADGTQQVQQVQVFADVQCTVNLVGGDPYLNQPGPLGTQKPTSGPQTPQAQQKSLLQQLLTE
SRC3 inh – inhibitors of human steroid receptor coactivator 3 (SRC3). Q9Y6Q9. HEK293 GAL4-SRC3 luciferase reporter, luminescence. inhibition, % at 3.6 µM. 360,000 compounds, 0.17% hits. AID 588352;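 active = inhibition above a per-campaign cutoff, the mean of all compounds plus 3 SD, cut at about 60% in these data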;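 also: higher means less SRC3-driven luciferase light from the GAL4 reporter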
SRC2 inh – inhibits human steroid receptor coactivator 2. 370,000 compounds, 0.17% hits. inhibition, % at 9 µM. HEK293 GAL4-SRC2 luciferase reporter, luminescence. AID 651957. Q15596;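 active = inhibition above the mean inhibition of all tested compounds plus 3 SD, set per campaign, cut at about 52% in these data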
Gli-Sufu block – antagonists of Gli-Sufu signaling. Sufu-KO-LIGHT fibroblasts, Gli luciferase reporter luminescence. inhibition, % at 5 µM. 340,000 compounds, 0.74% hits. AID 588413;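 active = inhibition above about 55%, limit read from the data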
Gal4-VP16 ctr – counter-screen for COUP-TFII antagonists: inhibitors of VP16. shares compounds with NR2F2 inh. HEK293 Gal4-VP16 luciferase reporter, luminescence. inhibition, % at 8.5 µM. 2,500 compounds, 25% hits; in the data active = inhibition above about 13%
NR2F2 inh conf – COUP-TFII (NR2F2) inhibition, confirmation assay; shares compounds with NR2F2 inh; HEK293 NGFI-A luciferase reporter, luminescence; inhibition, % at 8.5 µM; 2,500 compounds, 45% hits; AID 687008;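 active = mean inhibition over three repeats above a set limit taken from the earlier primary screen, cut at about 38% in these data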
Hits are given with their value; 0 = inactive; - = no result shown; ! = a repeat was not active.

SMILES	NR5A2 inv ag	NR2F2 inh	NCOA1 inh	SRC3 inh	SRC2 inh	Gli-Sufu block	Gal4-VP16 ctr	NR2F2 inh conf
Cc1scc(C(=O)N/N=C/c2ccc([N+](=O)[O-])o2)c1C	0	50	0	0	71	-	57	59
O=C(Nc1cc(Sc2nc3ccccc3s2)cc([N+](=O)[O-])c1)c1ccccc1	0	0	0	0	0	0	-	-
CCCCNS(=O)(=O)CC1NCc2cc(F)ccc21 (stereo unspecified)	-	0	-	-	0	-	-	-
CNC(=O)c1ccc(NC(=O)C2CCN(c3ncnc4sc(C)c(C)c34)CC2)cc1	0	43.9	0	0	0	0	0	0
NC(=O)c1sc2nc3c(c(-c4cccs4)c2c1N)CCCCC3	0	43	69	67	0	0	14	0
COc1ccccc1N/C=C/c1onc(C)c1[N+](=O)[O-]	0	0	0	0	0	0	-	-
CN(CC(=O)Nc1cccc(S(=O)(=O)NC2=NCCCCC2)c1)Cc1ccc(C(C)(C)C)cc1	0	0	0	0	0	0	-	-
Cc1cc(-c2n[nH]c(=S)n2N=Cc2ccc(O)cc2)n[nH]1	-	0	-	-	0	-	-	-
NC(=S)n1[nH]c(-c2ccc([N+](=O)[O-])cc2)c(N=Nc2ccc(O)cc2)c1=O	0	0	0	0	0	0	-	-
CC(=O)c1cccc(NS(=O)(=O)c2ccc(C(=O)Nc3ccccc3)cc2)c1	0	49	0	0	0	0	0	48
COc1ccc(C(=O)C2(C(=O)Nc3cc(C)cc(C)c3)CC(c3ccccn3)=NO2)cc1 (stereo unspecified)	-	0	-	-	0	-	-	-
COC(=O)[C@]12C[C@H](CC(=O)N3CCSCC3)C(=O)N(Cc3ccc(Cl)cc3Cl)C1=C[C@H](COCc1ccccc1)O[C@@H]2C	-	0	-	-	0	-	-	-
O=C(Nc1ccc(N2CCN(c3ccc(O)cc3)CC2)cc1)Oc1ccccc1	0	0	0	0	0	0	-	-
CC(C)(C)c1ccc(-c2noc(CCC(N)=O)n2)cc1	76	85	0	0	83	76	72	88
S=C1NC2=C(CCCC2=C2SCCS2)C(c2ccccc2)N1 (stereo unspecified)	0	37	0	0	0	0	0	0
COc1ccc(CC(=O)OCC(=O)NC2CCCC(C)C2C)cc1OC (stereo unspecified)	0	50	0	0	0	0	0	0
C=CCN=C1NC(c2cccc(C(F)(F)F)c2)C(C(=O)OC)=C(C)N1Cc1ccccc1C(F)(F)F (stereo unspecified)	-	0	-	-	0	-	-	-
CNC(=O)CCc1nc(-c2ccc(C(C)(C)C)cc2)no1	0	0	0	0	0	0	-	-
CC(=O)N1c2ccc(S(=O)(=O)NCC3CCC(C(=O)Nc4cccc(C)n4)CC3)cc2CC1C (stereo unspecified)	0	56	0	0	0	0	0	0
Clc1ccc(-n2ncc3c(N4CCCCCC4)ncnc32)cc1	79	92	81	80	70	-	80	100
C=CCOC(=O)N1CCN(C(=O)c2ccc3c(c2)nc(C)n3C2CCCC2)CC1	-	0	-	-	0	-	-	-
O=C(OC12CCCN(C1)/C(=C/c1ccncc1)C2)c1ccccc1 (stereo unspecified)	-	45	-	-	0	-	0	0
Cc1ccc2nc(NC(=O)CSCC(=O)OCC(=O)c3ccc(Br)cc3)sc2c1	0	40	0	0	0	0	67	49
CN1C(=O)C[C@@](C#N)(C(=O)Nc2nc3ccc(F)cc3s2)[C@H]1c1ccccc1	-	0	-	-	0	-	-	-
Cc1cccc(C(=O)Nc2nc3ncccn3c2-c2ccccc2)c1	-	0	-	-	0	-	-	-
SMILES	NR5A2 inv ag	NR2F2 inh	NCOA1 inh	SRC3 inh	SRC2 inh	Gli-Sufu block	Gal4-VP16 ctr	NR2F2 inh conf
COC(=O)[C@]12C[C@H](CC(=O)N3CCC(c4ccccc4)CC3)C(=O)N(Cc3cccc4ccccc34)C1=C[C@H](C(C)(C)C)O[C@@H]2C	-	0	-	-	0	-	-	-
CCOC(=O)N1CCN(C(=O)c2ccc3c(c2)N(Cc2ccc(F)cc2)CCS3)CC1	0	38	0	0	0	0	0	0
C=CCc1cccc2cc(C(=O)Nc3ccccc3C(=O)O)c(=O)oc12	0	41	0	0	0	0	0	47
O=C(COc1ccc(Nc2ccccc2)cc1)Nc1ccncc1	0	48	0	0	0	0	0	0
CCc1ccccc1NC(=O)Cn1cccc1C1=NC(c2ccccc2)CO1 (stereo unspecified)	0	0	0	0	0	0	-	-
Cc1cc(NNC(=O)c2cccc(C(F)(F)F)c2)nc2c1c(C)nn2C	0	50	0	0	0	0	0	43
COC(=O)c1c(-c2cccc3ccccc23)csc1NC(=O)Cc1ccc(OC)c(OC)c1	0	41	0	0	0	0	0	0
CN(c1ccccc1)S(=O)(=O)c1cccc(NC(=O)CN2CCCc3ccccc32)c1	0	39	0	0	0	0	0	0
O=C(Nc1cccc(S(=O)(=O)N2CCCCCC2)c1)c1ccc(Cl)nc1	0	40.7	0	0	0	0	0	0
CC1CNCCN1S(=O)(=O)c1cccc2cnccc12 (stereo unspecified)	0	41!	0	0	0	0	0	0
COc1ccc(-c2ccc(C(=O)NCc3ccc(F)c(F)c3)c3occc23)c(C)c1	0	0	0	0	0	-	-	-
O=C(Sc1cccc2cccnc12)c1ccc(F)cc1	-	43	-	-	0	-	47	44
CC1OC(CC(=O)O)CC2=C1C(=O)c1c(O)cccc1C2=O (stereo unspecified)	97	105	70	93	96	91	98	110
Nc1cc(-c2cccc(Br)c2)nn1Cc1ccccc1	0	0	0	0	0	0	-	-
COc1ccc(C2Nc3ccccc3C(=O)N2Cc2ccccc2)cc1COc1ccc(NC(C)=O)cc1 (stereo unspecified)	-	0	-	-	-	-	-	-
Cc1cc(C)cc(Oc2ccc(N)cc2)c1	0	50.7	0	0	0	0	19.6	0
COc1cc(NC(=O)c2ccccc2)c(C)cc1NC(=O)CSc1nnc(COc2ccccc2)n1Cc1ccco1	-	0	-	-	0	-	-	-
O=C(CSc1cc(Cl)ccc1Cl)N/N=C/c1ccc[nH]1	-	55.7	-	-	-	-	0	38.4
CCCCCN1C=CC(=C2C(=O)c3ccccc3C2=O)C=C1	0	70	0	0	83	59	48	73
O=C(Nc1ccc(Cc2ccncc2)cc1)c1ccc(S(=O)(=O)N2CCCC2)cc1	0	69	0	0	0	0	0	52
O=C1c2ccccc2S(=O)(=O)N1Cc1nc2ccccc2s1	0	42	0	0	0	0	0	0
CCOC(=O)C1(Cc2ccccc2)CCN(Cc2ccccc2OC)CC1	-	0	-	-	0	-	-	-
COCCn1c(C)cc(C2=NNC(=NC3CC3)SC2)c1C	87	94	89	91	86	91	89	109
